Measurements: PubChem BioAssay AID763 (NMMLSC, 2007)

molecular target: fMet-Leu-Phe receptor (Homo sapiens) (UniProt P21462); assay: FPR1 fluorescent ligand binding inhibitors, SAR follow-up, selectivity assay for FPRL1 ligand SAR project, cell-based, single concentration (AID 763); conditions: FPR1-expressing cells, stronger effect = higher value; at 5.4 µM unless noted
Sequence (P21462 whole entry, looked up): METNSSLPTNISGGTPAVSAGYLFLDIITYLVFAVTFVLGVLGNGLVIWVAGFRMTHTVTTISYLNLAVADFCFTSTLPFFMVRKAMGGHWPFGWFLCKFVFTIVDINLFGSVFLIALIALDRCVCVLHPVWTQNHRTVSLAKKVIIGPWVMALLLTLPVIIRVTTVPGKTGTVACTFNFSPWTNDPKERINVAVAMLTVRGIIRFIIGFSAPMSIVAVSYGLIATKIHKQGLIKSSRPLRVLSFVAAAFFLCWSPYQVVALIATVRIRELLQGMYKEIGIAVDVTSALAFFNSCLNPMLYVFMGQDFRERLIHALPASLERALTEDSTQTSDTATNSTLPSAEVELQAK

inhibition, inactive:
O=C(O)/C=C/C(=O)N1CCN(c2nc(-c3ccccc3)c3ccccc3n2)CC1 2.4% [at 5.7 µM]
CCOC(=O)N1CCN(c2nc(-c3cccc(OC)c3)cc(C(F)(F)F)n2)CC1 -33.9%
O=C(c1cccc(F)c1)N1CCN(c2nc(-c3ccc(F)cc3)cc(C(F)(F)F)n2)CC1 -0.1% [at 5 µM]
COc1ccccc1-c1cc(C(F)(F)F)nc(N2CCN(c3ccccc3OC)CC2)n1 -2.2% [at 5 µM]
Cc1ccccc1C(=O)N1CCN(c2nc(-c3ccccc3)c3cc(Cl)ccc3n2)CC1 -3.4% [at 5 µM]
O=C(N1CCN(c2nc(-c3ccccc3)c3ccccc3n2)CC1)C(F)(F)F 5.9% [at 5.8 µM]
CCCCOc1ccc(C(=O)Nc2cc(-c3cn4cccnc4n3)ccc2OC)cc1 2.6% [at 5.3 µM]
CCOC(=O)N1CCN(c2nc(-c3ccccc3Cl)c3cc(Br)ccc3n2)CC1 1.8% [at 4.7 µM]
COc1ccc(-c2cn3cccnc3n2)cc1NC(=O)COc1ccccc1 5.8% [at 5.9 µM]
COc1ccc(-c2nc(N3CCN(Cc4ccc(Cl)cc4)CC3)[nH]c(=O)c2C#N)cc1 -5.9% [at 5.1 µM]
COc1ccc(C2CC(=O)c3cnc(N4CCN(Cc5ccc6c(c5)OCO6)CC4)nc3C2)cc1 (stereo not drawn) 0.4% [at 4.7 µM]
COc1ccc(-c2cn3cccnc3n2)cc1NC(=O)COc1ccc(Cl)cc1 -3.3%
COc1ccc(-c2cn3cccnc3n2)cc1NC(=O)C1CCCCC1 3.2% [at 6.3 µM]
CC(C)(C)OC(=O)N1CCN(c2nc(-c3ccccc3Cl)c3cc(Br)ccc3n2)CC1 8.5% [at 4.4 µM]
COc1ccc(-c2cn3cccnc3n2)cc1NC(=O)C1CC1 -2.9% [at 7.2 µM]
CN1CCN(c2nc(-c3ccccc3)cc(C(F)(F)F)n2)CC1 -5.9% [at 6.9 µM]
COc1ccc(-c2cn3cccnc3n2)cc1NC(=O)c1ccccc1 -4.9% [at 6.5 µM]
CC(N)C(=O)N1CCN(c2nc(-c3ccccc3)c3cc([N+](=O)[O-])ccc3n2)CC1 (stereo not drawn) -1.4% [at 5.5 µM]
Cc1nc2c3c(-c4ccccc4)nc(N4CCN(C)CC4)nc3nn2c(C)c1CCC(=O)O 0% [at 5 µM]
COc1ccc(-c2cc(C(F)(F)F)nc(N3CCN(Cc4ccccc4)CC3)n2)cc1OC 4.7% [at 4.9 µM]
CC(=O)N1CCN(c2nc(-c3ccccc3)c3ccccc3n2)CC1 2.3% [at 6.7 µM]
COc1ccc(C(=O)Nc2cc(-c3cn4cccnc4n3)ccc2OC)cc1 3.4% [at 5.9 µM]
CCOC(=O)N1CCN(c2nc(-c3ccccc3)c3ccccc3n2)CC1 3.6% [at 6.1 µM]
Cc1ccc2nc(N3CCN(C(=O)CC4(CC(=O)O)CCCC4)CC3)nc(-c3ccccc3)c2c1 0.5% [at 4.7 µM]
CC1CCc2nc(N3CCN(Cc4ccccc4)CC3)nc(C(F)(F)F)c2C1 (stereo not drawn) 4.7% [at 5.7 µM]
Cc1ccc(-c2cc(C(F)F)nc(N3CCN(Cc4ccccc4)CC3)n2)cc1 -7.2% [at 5.6 µM]
Clc1ccccc1-c1nc(N2CCN(c3ccccc3)CC2)nc2ccc(Br)cc12 1.5% [at 4.6 µM]
COc1ccc(-c2cn3cccnc3n2)cc1NC(=O)CCCc1ccccc1 -0.5% [at 5.8 µM]
CCCC(=O)Nc1cc(-c2cn3cccnc3n2)ccc1OC 0.5% [at 7.2 µM]
COc1ccc(-c2nc(N3CCN(C)CC3)[nH]c(=O)c2C#N)cc1 -1.7% [at 6.8 µM]
CC(C)(C)OC(=O)N1CCN(c2nc(-c3ccccc3)c3ccccc3n2)CC1 -1.7% [at 5.7 µM]
CCOC(=O)N1CCN(c2nc(-c3ccccc3OC)cc(C(F)(F)F)n2)CC1 1%
COc1ccc(-c2cc(C(F)(F)F)nc(N3CCN(C)CC3)n2)cc1 2.1% [at 6.3 µM]
